PubChem BioAssay AID1159580 (chemical genetic matrix, 2015)
About 2,000 (36%) of roughly 5,500 compounds were called active. Another 18% or so got no clear call; they are omitted. Cut-off read from the data, not from the text of the source: active = normalized growth mostly below about 0.91 (no sharp cut-off); inconclusive = no clear call, values can overlap the other calls; inactive = mostly above about 0.92. The list shows a part of the results.

Test: chemical genetic growth profiling, strain panel (AID 1159580);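 note: tested at 20 µM; growth read once vehicle control cultures reached saturation at 30 °C; 1 = growth at the plate median or of vehicle wells; lower values mean less growth of the strain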
Conditions: S. cerevisiae deletion strains, growth OD
[1] = locus YAR019C, strain CDC15, hits give low values
[2] = locus YBL105C, strain PKC1, hits give low values
[3] = locus YBR135W, strain CKS1, hits give low values
[4] = locus YBR136W, strain MEC1, hits give low values
[5] = locus YBR160W, strain CDC28, hits give low values
[6] = locus YDL017W, strain CDC7, hits give low values
[7] = locus YDL028C, strain MPS1, hits give low values
[8] = locus YDL101C, strain DUN1, hits give low values
[9] = locus YDL108W, strain KIN28, hits give low values
[10] = locus YDL132W, strain cdc53, hits give low values
[11] = locus YDL214C, strain PRR2, hits give low values
[12] = locus YDR052C, strain DBF4, hits give low values
[13] = locus YDR054C, strain cdc34, hits give low values
[14] = locus YDR226W, strain ADK1, hits give low values
[15] = locus YDR477W, strain SNF1, hits give low values
[16] = locus YER123W, strain YCK3, hits give low values
[17] = locus YER133W, strain GLC7, hits give low values
[18] = locus YFL009W, strain cdc4, hits give low values
[19] = locus YFL029C, strain CAK1, hits give low values
[20] = locus YFR003C, strain YPI1, hits give low values
[21] = locus YFR019W, strain FAB1, hits give low values
[22] = locus YFR028C, strain CDC14, hits give low values
[23] = locus YGR040W, strain KSS1, hits give low values
[24] = locus YGR052W, strain FMP48, hits give low values
[25] = locus YGR092W, strain DBF2, hits give low values
[26] = locus YHR030C, strain SLT2, hits give low values
[27] = locus YHR079C, strain IRE1, hits give low values
[28] = locus YHR082C, strain KSP1, hits give low values
[29] = locus YHR205W, strain SCH9, hits give low values
[30] = locus YIL147C, strain SLN1, hits give low values
[31] = locus YJL095W, strain BCK1, hits give low values
[32] = locus YJL128C, strain PBS2, hits give low values
[33] = locus YJL157C, strain FAR1, hits give low values
[34] = locus YJR016C, strain ILV3, hits give low values
[35] = locus YJR066W, strain TOR1 (second series), hits give low values
[36] = locus YJR066W, strain TOR1, hits give low values
[37] = locus YKL048C, strain ELM1, hits give low values
[38] = locus YKL067W, strain YNK1, hits give low values
[39] = locus YKL101W, strain HSL1, hits give low values
[40] = locus YKL193C, strain SDS22, hits give low values
[41] = locus YKL203C, strain TOR2, hits give low values
[42] = locus YLR113W, strain HOG1, hits give low values
[43] = locus YLR133W, strain CKI1, hits give low values
[44] = locus YLR403W, strain SFP1, hits give low values
[45] = locus YML070W, strain DAK1, hits give low values
[46] = locus YMR001C, strain CDC5, hits give low values
[47] = locus YMR205C, strain PFK2 (second series), hits give low values
[48] = locus YMR277W, strain FCP1, hits give low values
[49] = locus YNL006W, strain LST8, hits give low values
[50] = locus YNL020C, strain ARK1, hits give low values
[51] = locus YNL161W, strain CBK1, hits give low values
[52] = locus YNL183C, strain NPR1, hits give low values
[53] = locus YNL207W, strain RIO2, hits give low values
[54] = locus YNL222W, strain SSU72, hits give low values
[55] = locus YNL307C, strain MCK1 (second series), hits give low values
[56] = locus YOL078W, strain AVO1, hits give low values
[57] = locus YOL136C, strain PFK27, hits give low values
[58] = locus YOR061W, strain CKA2, hits give low values
[59] = locus YOR119C, strain RIO1, hits give low values
[60] = locus YOR231W, strain MKK1, hits give low values
[61] = locus YOR329C, strain SCD5, hits give low values
[62] = locus YPL031C, strain PHO85, hits give low values
[63] = locus YPL153C, strain RAD53, hits give low values
[64] = locus YPL204W, strain HRR25, hits give low values
[65] = locus YPL209C, strain IPL1, hits give low values
[66] = locus YPL256C, strain CLN2, hits give low values
[67] = locus YPR025C, strain CCL1, hits give low values
[68] = locus YPR106W, strain ISR1, hits give low values
[69] = locus YPR111W, strain DBF20, hits give low values
[70] = strain NNK1, hits give low values
[71] = strain TSCII, hits give low values

Measured: normalized growth

S=C(Nc1cc(-c2cccs2)[nH]n1)Nc1ccccc1Cl
inactive: [1] 0.93 | [2] 0.938 | [3] 0.934 | [4] 0.934 | [5] 0.943 | [6] 0.938 | [7] 0.932 | [8] 0.945 | [9] 0.938 | [10] 0.955 | [11] 0.825 | [12] 0.942 | [13] 0.916 | [14] 0.939 | [15] 0.816 | [16] 0.755 | [17] 0.809 | [18] 0.929 | [19] 0.925 | [20] 0.934 | [21] 0.859 | [22] 0.932 | [23] 0.819 | [24] 0.908 | [25] 0.796 | [27] 0.842 | [28] 0.821 | [29] 0.813 | [30] 0.93 | [31] 0.748 | [32] 0.908 | [33] 0.836 | [34] 0.935 | [35] 0.778 | [36] 0.773 | [37] 0.885 | [38] 0.835 | [39] 0.891 | [40] 0.917 | [41] 0.866 | [43] 0.858 | [44] 0.827 | [45] 0.834 | [46] 0.927 | [47] 0.877 | [48] 0.93 | [49] 0.937 | [50] 0.837 | [51] 0.938 | [52] 0.803 | [53] 0.913 | [54] 0.939 | [55] 0.746 | [56] 0.932 | [57] 0.859 | [58] 0.859 | [59] 0.88 | [60] 0.829 | [61] 0.935 | [62] 0.8 | [63] 0.804 | [64] 0.791 | [65] 0.942 | [67] 0.936 | [68] 0.932 | [69] 0.942 | [70] 0.94 | [71] 0.936
active: [26] 0.616 | [42] 0.739 | [66] 0.72

O=C(Nc1cc(Cl)cc(Cl)c1)Nc1cc(-c2cccs2)[nH]n1
active: [21] 0.759 | [26] 0.459 | [42] 0.825 | [66] 0.755
inactive: [1] 0.957 | [2] 0.97 | [3] 0.958 | [4] 0.972 | [5] 0.959 | [6] 0.971 | [7] 0.964 | [8] 0.972 | [9] 0.97 | [10] 0.949 | [11] 0.826 | [12] 0.978 | [13] 0.95 | [14] 0.973 | [15] 0.85 | [16] 0.712 | [17] 0.864 | [18] 0.956 | [19] 0.956 | [20] 0.964 | [22] 0.967 | [23] 0.816 | [24] 0.916 | [25] 0.686 | [27] 0.734 | [28] 0.733 | [29] 0.796 | [30] 0.967 | [31] 0.739 | [32] 0.982 | [33] 0.849 | [34] 0.948 | [35] 0.8 | [36] 0.762 | [37] 0.89 | [38] 0.854 | [39] 0.861 | [40] 0.958 | [41] 0.872 | [43] 0.851 | [44] 0.806 | [45] 0.815 | [46] 0.965 | [47] 0.88 | [48] 0.959 | [49] 0.955 | [50] 0.854 | [51] 0.959 | [52] 0.772 | [53] 0.949 | [54] 0.957 | [55] 0.744 | [56] 0.954 | [57] 0.763 | [58] 0.891 | [59] 0.906 | [60] 0.817 | [61] 0.962 | [62] 0.791 | [63] 0.739 | [64] 0.669 | [65] 0.958 | [67] 0.963 | [68] 0.953 | [69] 0.947 | [70] 0.948 | [71] 0.961

O=C(Nc1cc(Cl)cc(Cl)c1)Nc1cc(-c2ccco2)[nH]n1
active: [10] 0.608 | [11] 0.293 | [13] 0.566 | [15] 0.294 | [16] 0.15 | [17] 0.269 | [19] 0.616 | [21] 0.147 | [23] 0.288 | [24] 0.23 | [25] 0.128 | [26] 0.103 | [27] 0.119 | [28] 0.209 | [29] 0.287 | [31] 0.112 | [33] 0.257 | [35] 0.129 | [36] 0.142 | [37] 0.454 | [38] 0.316 | [39] 0.38 | [41] 0.253 | [42] 0.146 | [43] 0.295 | [44] 0.229 | [45] 0.181 | [47] 0.496 | [48] 0.777 | [49] 0.839 | [50] 0.3 | [52] 0.169 | [55] 0.202 | [57] 0.166 | [58] 0.322 | [59] 0.245 | [60] 0.115 | [62] 0.204 | [63] 0.145 | [64] 0.163 | [66] 0.14
inactive: [2] 0.935 | [3] 0.929 | [4] 0.935 | [5] 0.942 | [6] 0.95 | [7] 0.937 | [9] 0.938 | [12] 0.945 | [14] 0.94 | [20] 0.94 | [22] 0.935 | [30] 0.934 | [32] 0.944 | [34] 0.928 | [46] 0.935 | [51] 0.948 | [53] 0.894 | [54] 0.923 | [61] 0.951 | [65] 0.941 | [67] 0.93 | [68] 0.943 | [69] 0.944 | [70] 0.913
